Measurements from PubChem BioAssay AID1347416 (National Center for Advancing Translational Sciences (NCATS), 2020).
The whole screen tested about 4,100 compounds, of which about 1,600 (39%) were called active. Another 25% or so got no clear call; they are omitted. Calls come from the whole dose curve; as a rule, active = well fitted inhibition curve with a large enough effect; inconclusive = small, poorly fitted or top-dose-only effect; inactive = no such curve, though single readings can be large or run the other way. This is one part of the list.

Test: qHTS Validation assay for Inhibitors of Plasmodium falciparum Dd2 growth in vitro; note: nearly all actives have a fitted effect of over 70% in size
Details: P. falciparum Dd2 in RBCs, SYBR Green growth, 72 h; series mostly up to 28.7 µM; activity change, negative = inhibition: at the top concentration
Procedure, shortened: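 P. falciparum Dd2-infected red blood cells (2.5% hematocrit, 0.3% parasitemia) grown 72 h at 37 °C under 5% O2 with compounds in a titration, 29 uM to 0.5 nM final. Growth read as SYBR Green-1 fluorescence after ~16 h lysis; artesunate 300 nM as positive control.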
% is set by controls: 0 for no effect and ±100 for the full control effect; potency is the fitted concentration of half-maximal effect.

Compound	activity change, negative = inhibition	Potency
O=C(CSc1nccn1-c1cccc(Cl)c1)NO	16.2% (inactive)	
CCOC(=O)c1cnc(-n2nc(C)cc2C)nc1NC1CCCC1		8.41 µM (active)
CCN1CCN(Cc2ccc(NC(=O)c3cc(NC(=O)c4cncc(-c5ccc(C#N)cc5)c4)cc(OC)c3)cc2C(F)(F)F)CC1		0.596 µM (active)
CCOC(=O)c1ccc2c(c1)N(C(CC)C(=O)Nc1ccccc1OC)C(=O)c1ccccc1S2 (configuration not stated)		9.44 µM (active)
CCOc1ccccc1CN1CCC2(CCN(CCC(C)C)CC2)Oc2ccccc21		3.35 µM (active)
COCc1nncn1C1CCN(C(=O)c2ccc(C)c(C)c2)CC1	26.5% (inactive)	
CCc1ccc(Oc2c(C(F)(F)F)oc3c(CN4CCCC(C)C4)c(O)ccc3c2=O)cc1 (configuration not stated)		1.33 µM (active)
CCn1nnc(NC(=O)c2ccc(C(C)(C)C)cc2)n1		9.44 µM (active)
CCCCCNc1nc2sc3c(c2c(=O)n1-c1cccc(Cl)c1)CCN(C)C3		7.5 µM (active)
CCOC(=O)C1CCCN(C(=O)c2ccc3c(c2)N(Cc2ccccc2)C(=O)c2ccccc2S3(=O)=O)C1 (configuration not stated)		6.68 µM (active)
Cc1ccc(C(=O)c2cc(C)sc2NC(=O)CN2CCN(C(=O)c3ccco3)CC2)cc1		7.5 µM (active)
O=C(c1ccc2[nH]ncc2c1)N1CCOCC12CCN(CCCc1ccccc1)CC2	-9.68% [at 43.1 µM] (inactive)	
CNC(=O)[C@@H]1C[C@H](n2cc(CN(C)C(=O)NCC3CCCCC3)nn2)CN1	63.7% (inactive)	
O=C1Nc2ccc(-c3ccc(Cl)cc3)cc2C(=O)N2CCN(C(=O)c3ccccc3)C[C@H]12	-13.6% (inactive)	
C[C@]1(CO)[C@H]2Cc3sc(NC(=O)C4CCCCC4)nc3[C@@H](CC(=O)NCc3cccnc3)[C@]2(C)CC[C@H]1O	-11.7% (inactive)	
CCn1ccc2sc(C)c(C(=O)N3CCC(Cc4ccccc4)CC3)c2c1=O	1.55% (inactive)	
O=C(CN1CCN(S(=O)(=O)N2CCCC2)CC1)NCc1ccccc1F	35.8% (inactive)	
CN(C)c1ccc2ncc(Nc3ccc(Oc4ccccc4)cc3)n2n1		8.63 µM (active)
COc1ccccc1N1CCN(C(=O)c2ccc3c(=O)n(Cc4ccc5c(c4)OCO5)c(=O)[nH]c3c2)CC1		2.99 µM (active)
CCOC(=O)c1c(CN2CCCCC2)n(C)c2cc(Br)c(O)cc12		7.5 µM (active)
Cc1nn2c(c1-c1ccccc1-c1ccccc1)N(CC1CC1)CCC2		0.968 µM (active)
CCNc1nc(NC(C)(C)C)nc(N2CCCC2)n1		2.37 µM (active)
Cc1cc(C)cc(N=Cc2[nH]c3ccc(Br)c(Cl)c3c2O)c1		11.9 µM (active)
Cn1cc(C(=O)NCCN2CCN(c3cccc(Cl)c3)CC2)c2c3ccccc3n(C)c2c1=O		4.73 µM (active)
COc1ccc2c(c1OC)C(=O)OC2CC(=O)c1ccc(O)cc1 (configuration not stated)	14.8% (inactive)	

Compound	activity change, negative = inhibition	Potency
Cc1ccc(O)c([C@H](CCN(C(C)C)C(C)C)c2ccccc2)c1		4.22 µM (active)
Cc1ccc(NC(=O)N(Cc2ccc3c(c2)OCO3)Cc2cc3cc4c(cc3[nH]c2=O)OCCO4)cc1		6.68 µM (active)
Cc1ccccc1NC(=O)Cn1c(=O)n(-c2ccccc2)c(=O)c2c1cc(C)n2C	1.47% (inactive)	
O=C(c1ccc(OC2CCN(Cc3c[nH]c4ccccc34)CC2)cc1)N1CCCCC1		15 µM (active)
C=CCNC(=S)N1CCN(c2ccc([N+](=O)[O-])cc2)CC1		4.22 µM (active)
CN(C)[C@H]1CCCCN(C(=O)CCc2ccc(-c3ccc(Cl)cc3)[nH]2)C1	-7.6% (inactive)	
COc1ccc(C(=O)N2CCOCC3(CN(Cc4ccccc4)C3)C2)c(OC)n1	-10.6% [at 43.1 µM] (inactive)	
CC(=O)c1ccc(NC(=O)c2noc3c2CCC3)cc1	-5.84% (inactive)	
COc1cccc(CC(=O)NCCn2ccn3nc(-c4ccc(C)cc4C)cc3c2=O)c1	-12.7% (inactive)	
CCOc1ccc(CN2C(=O)c3ccccc3Sc3ccc(C(=O)N4CCN(C)CC4)cc32)cc1		0.299 µM (active)
COc1ccccc1NC(=O)CN1CCN(C2c3ccccc3-c3ccccc32)CC1		15 µM (active)
CCOC(=O)c1c(C)oc2nc(C)nc(Nc3ccc(C)c(Cl)c3)c12	0.853% (inactive)	
COc1cccc(/C(C#N)=C/c2c(-c3ccc(Cl)cc3)nc3c(C)cccn23)c1		5.96 µM (active)
COc1ccc(C2Nc3ccccc3C(=O)N2Cc2ccccc2)cc1COc1ccc(Cl)cc1Cl (configuration not stated)		8.41 µM (active)
O=C(O)c1cccc(C2CCCN(C(=O)c3ccccc3-n3cccn3)C2)c1 (configuration not stated)	70.7% (inactive)	
O=C1NCc2ccccc2CC12CCN(Cc1ccccc1F)CC2	9.53% (inactive)	
CCOc1ccc(-n2nc3cc(C)c(NC(=O)c4cc(OCC)c(OCC)c(OCC)c4)cc3n2)cc1	57.9% (inactive)	
CCOC(=O)C1CCN(C(=O)c2cc(C(C)(C)C)nn2Cc2ccccc2)CC1		4.73 µM (active)
CCCOc1cccc(C2c3c(oc4cc(C)c(C)cc4c3=O)C(=O)N2CCCN2CCOCC2)c1 (configuration not stated)		13.3 µM (active)
COc1ccc(N2C(N)=NC(N)=NC2(C)C)cc1	10.9% (inactive)	
Nc1nonc1-n1nnc(C(=O)N/N=C/c2cccs2)c1-c1ccc2c(c1)OCO2		1.68 µM (active)
COc1ccc(-n2nc(C3CCCN(C(=O)Nc4ccccc4)C3)[nH]c2=O)cc1 (configuration not stated)	0% (inactive)	
CCCn1c(=N)c(C(=O)NCc2ccc3c(c2)OCO3)cc2c(=O)n3cccc(C)c3nc21		10.6 µM (active)
O=S(=O)(c1ccc(F)cc1)N1CCN(C(=S)NCCc2ccccc2)CC1		5.96 µM (active)
COc1ccc(O)c(-c2cc(-c3cccs3)[nH]n2)c1	312% (inactive)	

Compound	activity change, negative = inhibition	Potency
CCc1noc(-c2cccn3c(CNC(=O)c4cccc(N(C)C)c4)nnc23)n1	4.51% (inactive)	
O=C(c1[nH]nc2c1COc1ccccc1-2)N1CCC(Cc2nncn2CC2CC2)CC1	-3.31% (inactive)	
COc1ccccc1S(=O)(=O)Cc1ccc(C(=O)NCc2cccs2)o1	5.1% (inactive)	
Cc1cc(N2CCN(C3CCCCC3)CC2)nc2cccc(O)c12		5.31 µM (active)
Cc1ccc(S(=O)(=O)N2CCN(C(=S)NCc3ccc4c(c3)OCO4)CC2)cc1		2.37 µM (active)
CN1CCN(C(=O)c2ccc3c(c2)N(Cc2ccc(C(F)(F)F)cc2)C(=O)c2ccccc2S3)CC1		0.531 µM (active)
CCCN(CCC)c1nc(-c2ccccn2)nc2ccccc12		5.31 µM (active)
Cc1cc(C(F)(F)F)nn1CC(=O)NCCc1ncc(C)n1CC1CC1		10.6 µM (active)
O=C1CC2(CCN(Cc3cccs3)CC2)Oc2cc(Cl)ccc21		5.31 µM (active)
O[C@]1(c2ccccc2)CCN(Cc2ccncc2)C[C@H]1N1CCCC1		9.44 µM (active)
CN1c2cc(C(=O)NCc3ccc(F)cc3)ccc2C(=O)N2CCCCCC21 (configuration not stated)	10% (inactive)	
Cc1cc(C)cc(Nc2cc(C)nc3nc(C)nn23)c1		5.31 µM (active)
CC1=C[C@@H](CNC(C)C)[C@H](C(C)C)C[C@H]1Cc1nnc(C(C)(C)C)o1	-18.7% [at 43.1 µM] (inactive)	
Cc1ccc(-c2nn(-c3ccccc3)cc2CSC(=N)N)cc1	-29.1% (inactive)	
CN(C)c1cc(=O)c2ccnc(-c3ccccc3F)c2o1	0% [at 57.5 µM] (inactive)	
Cc1cc[n+](CC(=O)Nc2cccc(C)c2)cc1	28.2% (inactive)	
Cc1cccc(C(=O)N2CCc3cc(CNC(=O)c4ccc(Br)o4)ccc32)c1		9.44 µM (active)
CCC(=O)N1c2ccccc2CC1C(=O)NCCc1ccccc1OC (configuration not stated)	-37.3% (inactive)	
O=C(Nc1ccc(F)cc1F)N1CCOc2ccc(CN3CCc4ccccc4C3)cc2C1		16.8 µM (active)
CCOc1ccc(C(=O)Nc2cc(C)on2)cc1	-10.9% (inactive)	
CC(C)c1nc2c(c(-c3ccc(O)cc3)n1)CN(Cc1cccc(F)c1)CC2		9.44 µM (active)
CNCC(=O)N1CCC2(CC1)CN(Cc1ccccc1)CC2CO (configuration not stated)	8.38% (inactive)	
CCOC(=O)c1ccccc1NC(=O)C(C)Oc1ccccc1 (configuration not stated)		10.6 µM (active)
CCN(CC)CCNc1ccnc2cc(Cl)ccc12		0.211 µM (active)
COCCOC1CCOC2(CCN(C(=O)c3ccco3)CC2)C1 (configuration not stated)	-41.3% (inactive)	

Compound	activity change, negative = inhibition	Potency
Cc1ccc(Sc2ccc(N3CCCC(C(=O)Nc4ccc(F)c(Cl)c4)C3)nn2)cc1 (configuration not stated)	-3.9% (inactive)	
Cc1nc(CCNC(=O)C2CC2)no1	12.3% (inactive)	
COc1ccccc1CCNC(=O)c1cccn1-c1nnc(N2CCCCC2)s1	-6.38% (inactive)	
Cc1ccccc1NC(=O)c1c(C)oc2ccc(O)c(CN(C)Cc3ccccc3)c12		2.37 µM (active)
CN(C)CCCNc1cc(N2CCN(C3CCCCC3)CC2)c2noc3c2c1C(=O)c1ccccc1-3		1.33 µM (active)
CC(C(=O)N1CCc2ccccc21)N1CCc2ccccc2C1 (configuration not stated)	-5.58% (inactive)	
COC(=O)c1ccc(NC(=O)CSc2nc3cc4ccccc4cc3[nH]2)cc1	-17.5% (inactive)	
O=C1N(c2ccccc2C(F)(F)F)O[C@@]1(c1ccccc1)C1CCCCC1		5.31 µM (active)
CCC1(O)CCCN(c2ncc(C(C)(C)C(=O)O)c(N3CCOCC3)n2)C1 (configuration not stated)	82.3% (inactive)	
COc1ccc(-n2ccnc2SCC(=O)NO)cc1	0.591% (inactive)	
COCCN1CCCCCC(O)c2cc(C(=O)NCCc3ccccc3)ccc21 (configuration not stated)	-13.9% (inactive)	
CN(Cc1ccc(C2CC(=O)Nc3n[nH]c(C4CCC4)c32)o1)S(C)(=O)=O (configuration not stated)	18.7% (inactive)	
COc1ccc(C(=O)NCc2nnc3ccc(-c4ccc(Cl)cc4)nn23)cc1F	1.75% (inactive)	
COc1ccccc1CN1CCC(CNC(=O)c2cnn(-c3ccc(Cl)cc3)c2C2CCN(C(=O)OC(C)(C)C)CC2)CC1		2.66 µM (active)
Cc1cccc(CNCc2ccccc2OCC(O)CN2CCSCC2)c1 (configuration not stated)		1.5 µM (active)
COc1ncc(-c2cc3c(nc2OC)nc(CC2CC2)n3C)cn1	-9.43% [at 43.1 µM] (inactive)	
COc1ccccc1NC(=O)C(=O)NCCc1csc(-c2cccc(F)c2)n1	17.3% (inactive)	
O=C(NC1CCCN(c2cc(-c3ccccc3)[nH]n2)C1)c1ccccc1 (configuration not stated)	1.56% (inactive)	
COCC(=O)N1CCC2(CC1)CCN(Cc1cccs1)c1ccccc1O2	-11.4% (inactive)	
O=C1NC(=O)/C(=C\c2ccc(N3CCOCC3)o2)N1		9.44 µM (active)
CN(C)c1nc2c(c(=O)[nH]1)CCN(Cc1ccc(Br)cc1)CC2		13.3 µM (active)
c1ccc(CNc2nc(-c3ccccn3)nc3ccccc23)cc1		5.31 µM (active)
